For 9 molecules, growth inhibition results are on record in PubChem BioAssay (NCI).

Each structure is given as a SMILES string. The panel holds about 79,000 compounds, 15% with a hit somewhere; the sample as a whole holds those more often. Unmarked numbers belong to inactive results. Active and inactive are the calls of the source. Cut-off read from the data, not from the text of the source: active = growth inhibition above about 70%; inactive = the rest.

Experiment [1] can be described thus: NCI Yeast Anticancer Drug Screen. Data for the rad50 strain (AID 155).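 Note: 0% = growth of vehicle-only cultures of the same strain.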 Particulars: S. cerevisiae rad50 strain growth inhibition, hits give high values. The procedure, abridged:
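Genetically altered yeast (DNA repair pathway); compound treatment; growth inhibition vs vehicle ctrl.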

A short description of experiment [2]: NCI Yeast Anticancer Drug Screen. Data for the mec2-1 strain (AID 157). Particulars: S. cerevisiae mec2-1 strain, hits give high values. The procedure, abridged:
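Strain: mec2-1 (DNA repair/cell cycle alteration). Compound exposure, then growth measured; inhibition expressed relative to vehicle.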

A short description of experiment [3]: NCI Yeast Anticancer Drug Screen. Data for the sgs1 mgt1 strain (AID 161).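 Note: 0% = growth of cultures given vehicle only.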 Particulars: S. cerevisiae sgs1 mgt1 strain, hits give high values. The procedure, abridged: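 Inhibition of yeast growth, normalised to vehicle-treated controls, is reported for a strain bearing genetic alterations in DNA damage repair.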
The nature of experiment [4]: NCI Yeast Anticancer Drug Screen. Data for the cln2 rad14 strain (AID 165).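 Note: 0% = growth equal to vehicle treated cultures.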 Particulars: S. cerevisiae cln2 rad14 strain, hits give high values. The procedure, abridged:
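Compounds are applied to the cln2 rad14 yeast strain, and growth is then compared with that of vehicle-treated cultures to give inhibition.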

Experiment [5] can be described thus: NCI Yeast Anticancer Drug Screen. Data for the bub3 strain (AID 167). Particulars: S. cerevisiae bub3 mutant strain, hits give high values. The procedure, abridged: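 Yeast carrying a defined mutation is treated with each compound, and growth is compared with that of vehicle-exposed cells to give inhibition.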
The nature of experiment [6]: NCI Yeast Anticancer Drug Screen. Data for the mlh1 rad18 strain (AID 175). Particulars: S. cerevisiae mlh1 rad18 strain growth inhibition, hits give high values. The procedure, abridged:
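Read-out is yeast growth inhibition, calculated against vehicle-only controls. The compound was applied to a strain engineered with DNA damage repair alterations.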

[7] abbreviates: at 5.0 µM (retest, dose inferred, filed as 0.5).
[8] abbreviates: at 50.0 µM (retest, dose inferred, filed as 5.0).

Consider `C=CCOC(=O)OCCCO`, for which the growth inhibition was 0% in experiment [1] (setting [7]); -3% in experiment [1] (setting [8]); 91.7% (active) in experiment [1] (at 50.0 µM); -1% in experiment [2] (setting [7]); -1% in experiment [2] (setting [8]); 99.2% (active) in experiment [2] (at 50.0 µM). Moreover, the growth inhibition in experiment [3] (setting [7]) was 2%; in experiment [3] (setting [8]), -1%; in experiment [3] (at 50.0 µM), 97.2% (active); in experiment [4] (setting [7]), -5%; in experiment [4] (setting [8]), 2%; in experiment [4] (at 50.0 µM) it was 95.8% (active). Further, the growth inhibition was -1% in experiment [5] (setting [7]); -3% in experiment [5] (setting [8]); 98.8% (active) in experiment [5] (at 50.0 µM); -1% in experiment [6] (setting [7]); -1% in experiment [6] (setting [8]); 95.5% (active) in experiment [6] (at 50.0 µM).
For the molecule `O=S(=O)(c1ccc2c(c1)CCCN2)N1CCC[C@H]2CCCC[C@@H]21`, the growth inhibition in experiment [1] (setting [7]) is 7%; in experiment [1] (setting [8]), 94% (active); in experiment [1] (at 50.0 µM), 95.3% (active); in experiment [2] (setting [7]) it was -2%; in experiment [2] (setting [8]), 96% (active); in experiment [2] (at 50.0 µM), 96.8% (active). For the same molecule, the growth inhibition in experiment [3] (setting [7]) was 0%; in experiment [3] (setting [8]) it was 95% (active); in experiment [3] (at 50.0 µM), 97.1% (active); in experiment [4] (setting [7]), 32%; in experiment [4] (setting [8]), 94% (active); in experiment [4] (at 50.0 µM), 95.5% (active). The growth inhibition is 14% in experiment [5] (setting [7]); 96% (active) in experiment [5] (setting [8]); 98.2% (active) in experiment [5] (at 50.0 µM); 11% in experiment [6] (setting [7]); 93% (active) in experiment [6] (setting [8]); 95% (active) in experiment [6] (at 50.0 µM).
As to `O=C(Nn1c(-c2ccccc2)nc2ccccc2c1=O)c1ccccc1O`, the growth inhibition in experiment [1] (setting [7]) was -4%; in experiment [1] (setting [8]), 49%; in experiment [1] (at 50.0 µM), 73.4% (active); in experiment [2] (setting [7]), -14%; in experiment [2] (setting [8]), 51%; in experiment [2] (at 50.0 µM), 64.2%. In addition, the growth inhibition is 3% in experiment [3] (setting [7]); 59% in experiment [3] (setting [8]); 79.5% (active) in experiment [3] (at 50.0 µM); 9% in experiment [4] (setting [7]); 59% in experiment [4] (setting [8]); 77.8% (active) in experiment [4] (at 50.0 µM). Moreover, the growth inhibition is -11% in experiment [5] (setting [7]); 80% (active) in experiment [5] (setting [8]); 78.2% (active) in experiment [5] (at 50.0 µM); -1% in experiment [6] (setting [7]); 79% (active) in experiment [6] (setting [8]); 69.8% in experiment [6] (at 50.0 µM).
With `CC(C)(C)[Si](C)(C)OCC1OC(n2cnc3c(NC(=O)c4ccccc4)ncnc32)CC1O` (configuration not stated), the growth inhibition in experiment [1] (setting [7]) was 2%; in experiment [1] (setting [8]) it was 4%; in experiment [1] (at 50.0 µM), 10%; in experiment [2] (setting [7]), -2%; in experiment [2] (setting [8]), 4%; in experiment [2] (at 50.0 µM), -28.8%. In addition, the growth inhibition in experiment [3] (setting [7]) was -1%; in experiment [3] (setting [8]), 6%; in experiment [3] (at 50.0 µM), 3.25%; in experiment [4] (setting [7]), -1%; in experiment [4] (setting [8]) it was 2%; in experiment [4] (at 50.0 µM), 77.6% (active). The growth inhibition is -2% in experiment [5] (setting [7]); -4% in experiment [5] (setting [8]); 10.5% in experiment [5] (at 50.0 µM); -2% in experiment [6] (setting [7]); 4% in experiment [6] (setting [8]); 32.5% in experiment [6] (at 50.0 µM).
On to `COc1ccc2ccc(/C=C/[N+](=O)[O-])cc2c1OC`, for which the growth inhibition in experiment [1] (setting [7]) is 48%; in experiment [1] (setting [8]), 98% (active); in experiment [1] (at 50.0 µM), 55.1%; in experiment [2] (setting [7]), 40%; in experiment [2] (setting [8]), 99% (active); in experiment [2] (at 50.0 µM) it was 88.2% (active). Moreover, the growth inhibition in experiment [3] (setting [7]) was 53%; in experiment [3] (setting [8]), 99% (active); in experiment [3] (at 50.0 µM) it was 34.8%; in experiment [4] (setting [7]), 41%; in experiment [4] (setting [8]), 99% (active); in experiment [4] (at 50.0 µM), 37.9%. Also, the growth inhibition was 67% in experiment [5] (setting [7]); 99% (active) in experiment [5] (setting [8]); 85.3% (active) in experiment [5] (at 50.0 µM); 37% in experiment [6] (setting [7]); 98% (active) in experiment [6] (setting [8]); 67.6% in experiment [6] (at 50.0 µM).
Regarding `O=C(O)C/C(=C\c1ccco1)C(=O)O`, the growth inhibition was -8% in experiment [1] (setting [7]); 9% in experiment [1] (setting [8]); 44.9% in experiment [1] (at 50.0 µM); -4% in experiment [2] (setting [7]); -9% in experiment [2] (setting [8]); -11.5% in experiment [2] (at 50.0 µM). Also, the growth inhibition was -4% in experiment [3] (setting [7]); -2% in experiment [3] (setting [8]); -30.6% in experiment [3] (at 50.0 µM); -1% in experiment [4] (setting [7]); -1% in experiment [4] (setting [8]); 38% in experiment [4] (at 50.0 µM). Moreover, the growth inhibition in experiment [5] (setting [7]) was -8%; in experiment [5] (setting [8]) it was -13%; in experiment [5] (at 50.0 µM), -27.9%; in experiment [6] (setting [7]) it was -4%; in experiment [6] (setting [8]), -7%; in experiment [6] (at 50.0 µM), -16.4%.
As for `O=C(Oc1c(Cl)c(Cl)c(Cl)c(Cl)c1Cl)c1ccc(Cl)cc1`, the growth inhibition in experiment [1] (setting [7]) was 25%; in experiment [1] (setting [8]) it was 99% (active); in experiment [1] (at 50.0 µM), 99.6% (active); in experiment [2] (setting [7]), 19%; in experiment [2] (setting [8]) it was 99% (active); in experiment [2] (at 50.0 µM) it was 99.7% (active). Besides, the growth inhibition was 24% in experiment [3] (setting [7]); 99% (active) in experiment [3] (setting [8]); 99% (active) in experiment [3] (at 50.0 µM); 13% in experiment [4] (setting [7]); 99% (active) in experiment [4] (setting [8]); 99.7% (active) in experiment [4] (at 50.0 µM). For the same molecule, the growth inhibition was 15% in experiment [5] (setting [7]); 99% (active) in experiment [5] (setting [8]); 99.7% (active) in experiment [5] (at 50.0 µM); 30% in experiment [6] (setting [7]); 99% (active) in experiment [6] (setting [8]); 99.2% (active) in experiment [6] (at 50.0 µM).
For `S=C(NC/C(Br)=C/Br)Nc1cccc2ccccc12`, the growth inhibition in experiment [1] (setting [7]) was -30%; in experiment [1] (setting [8]) it was 99% (active); in experiment [1] (at 50.0 µM) it was 86% (active); in experiment [2] (setting [7]) it was -18%; in experiment [2] (setting [8]), 99% (active); in experiment [2] (at 50.0 µM) it was 89.8% (active). The growth inhibition was -21% in experiment [3] (setting [7]); 99% (active) in experiment [3] (setting [8]); 85.6% (active) in experiment [3] (at 50.0 µM); -5% in experiment [4] (setting [7]); 99% (active) in experiment [4] (setting [8]); 88.8% (active) in experiment [4] (at 50.0 µM). Also, the growth inhibition was -25% in experiment [5] (setting [7]); 99% (active) in experiment [5] (setting [8]); 90.7% (active) in experiment [5] (at 50.0 µM); -13% in experiment [6] (setting [7]); 99% (active) in experiment [6] (setting [8]); 81.3% (active) in experiment [6] (at 50.0 µM).
With `COc1cc2c(Cc3ccc(OC)c(OC)c3)[n+](Cc3ccccc3)ccc2cc1NCc1ccccc1`, the growth inhibition in experiment [1] (setting [7]) is 90% (active); in experiment [1] (setting [8]) it was 98% (active); in experiment [1] (at 50.0 µM) it was 89% (active); in experiment [2] (setting [7]) it was 90% (active); in experiment [2] (setting [8]), 99% (active); in experiment [2] (at 50.0 µM), 92.2% (active). The growth inhibition was 93% (active) in experiment [3] (setting [7]); 99% (active) in experiment [3] (setting [8]); 86% (active) in experiment [3] (at 50.0 µM); 65% in experiment [4] (setting [7]); 98% (active) in experiment [4] (setting [8]); 89.6% (active) in experiment [4] (at 50.0 µM). Further, the growth inhibition was 92% (active) in experiment [5] (setting [7]); 99% (active) in experiment [5] (setting [8]); 81.1% (active) in experiment [5] (at 50.0 µM); 88% (active) in experiment [6] (setting [7]); 99% (active) in experiment [6] (setting [8]); 92.7% (active) in experiment [6] (at 50.0 µM).
